Max response data for 60 compounds are collected here from PubChem BioAssay AID2314 (National Center for Advancing Translational Sciences (NCATS), 2010).

The campaign covered roughly 300,000 compounds. About 37,000 (12%) were called active. For the sample, actives were picked, then their nearest neighbours and some compounds at random. Values without a mark were called inactive. No stated cut-off is given here; in the data, active means max response mostly above about 13% (no sharp cut-off); inactive means mostly below about 14%.

The nature of this assay: Cycloheximide Counterscreen for Small Molecule Inhibitors of Shiga Toxin. Further: read at 38.3 µM for the half of the compounds with a filed dose; 0% is about no effect. As to conditions: cell reporter, cycloheximide protein synthesis inhibition counterscreen; stronger effect = higher value. (The purpose of a counterscreen is to sort out artefacts and off-target activity.)
For `COc1cc(/C=N/NC(=O)c2cccnc2)ccc1OC(=O)c1cccc(Br)c1`, the max response is -6.4%. The result for `COc1ccc(C(=O)NCCSc2ccccc2C)cc1` reads 46% (active); that for `CC(=O)Cc1nsc(NC(=O)c2ccc(Cl)cc2Cl)n1`, 27.8%; that for `Cc1cccc(NC(=O)c2cccc(C(=O)Nc3cccc(C)c3C)n2)c1C`, -2.9%.

`CCNC(=O)COC(=O)/C=C/c1c(C)nn(Cc2cccc(OC)c2)c1Cl`: the max response was -1.93%. As to `Cc1ccc(C(=O)N/C(=C/c2ccc(-c3cccc([N+](=O)[O-])c3)o2)C(=O)NCCCN(C)C)cc1`, the max response is -1.07%. Regarding `CCOc1cc(NC(=O)CCl)c(OCC)cc1NC(C)=O`, the max response is -3.13%. In the case of `COCCNc1ccc(-c2n[nH]c(=O)c3ccccc23)cc1[N+](=O)[O-]`, the max response was -0.883%. For `O=c1c2c(nc3n1CCCCC3)sc1c(O)cccc12` the value was 12.7%; for `Cc1nc2cc(NC(=O)NC3CC3)ccc2n1C`, 20.8% (active). The result for `O=C(CNC(=O)c1ccc(-c2ccccc2)cc1)OCc1ccc(Cl)cc1` reads -0.931%; that for `CSc1ncccc1C(=O)Nc1nc2ccc(F)cc2s1`, 53.4% (active); that for `CCOc1ccc2nc(C(=O)N3CCCC(C)C3)sc2c1` (stereo not given), 105% (active). Regarding `O=C(CC1C(=O)NCCN1C(=O)c1ccc([N+](=O)[O-])cc1)Nc1cccc(Cl)c1` (stereo not given), the max response is 5.86%.

`CC(C)(C)c1ccc(/C=C/C(=O)Nc2ncccn2)cc1`: the max response was 65.3% (active). As for `O=C(NNS(=O)(=O)c1ccccc1C(F)(F)F)c1cc2ncc(C(F)(F)F)cc2s1`, the max response is -2.52%. In the case of `CCn1cc(CN2CCC(n3nccc3NC(=O)CCCc3ccccc3)CC2)c(C)n1`, the max response was -2.15%. For `O=C(COc1ccc2ccccc2c1)N1CCN(C(=O)c2cccs2)CC1` the value was -3.04%. For `Cc1ccc(C2CN(C)CC2C(=O)c2ccc(F)cc2)cc1` (stereo not given) the value was -3.61%; for `COc1ccc(Cc2nnc(NC(=O)Cc3cccs3)s2)cc1`, 12.7%. For `Cc1ccc(NC(=O)c2cccnc2C(=O)Nc2ccc(C)cc2)cc1` the value was -2.58%; for `c1ccc(-c2cc(-c3ccccc3)[nH]n2)cc1`, 36.7% (active); for `Cc1nn(-c2ccccc2)c(C)c1/C=N/NC(=O)CSc1nc2ccccc2c(=O)n1-c1ccccc1`, -2.06%. For the compound `COC(=O)c1ccc(NC(=O)CSc2nnc(CNc3ccc(OC)cc3)n2C)cc1`, the max response was 15.4% (active). `O=C(CNCCC1=CCCCC1)Nc1ccccc1N1CCCCCC1`: the max response is -4.26%. In the case of `CC(C)(C)c1csc(NC2=NS(=O)(=O)c3ccccc32)n1`, the max response is 26.2% (active). The result for `CCOC(=O)c1ccc(NC(=O)c2nc[nH]c2C(=O)NCc2ccccc2)cc1` reads -1.19%; that for `Cc1cc(C)c(C(=O)CSc2nc(C)cc(=O)[nH]2)c(C)c1`, 6.02%. For `Cc1cc(C)n(CC(O)CN(c2ccccc2)S(=O)(=O)c2ccc3ccccc3c2)n1` (stereo not given), the max response was -3.48%. The result for `Cc1cccc(CN2CCC(n3nccc3NC(=O)c3ccccc3C)CC2)n1` reads 2.27%; that for `CN(CC(=O)Nc1ccccc1[N+](=O)[O-])Cc1ccc(Br)cc1`, 7.65%.

`COc1ccc(OC)c(C(=O)c2coc3ccc(OC)cc23)c1`: the max response was -2.15%. For `Cn1nc([N+](=O)[O-])nc1Sc1ccc(C(C)(C)C)cc1`, the max response was -3.02%. The result for `COc1ccccc1C(=O)NCc1nnc(SC(C)C(=O)Nc2nccs2)n1C` (stereo not given) reads 2.76%.

Regarding `CNC(=S)N/N=C/c1ccc(OCc2ccccc2)c(Br)c1`, the max response was -5.52%. Turning to `O=C(/C=N/O)Nc1ccccc1`, the max response was -2.41%. On to `CCC(=O)c1ccc(OCC(O)Cn2nc(C)c(C(C)=O)c2C)cc1` (stereo not given), for which the max response was -6.71%. On to `Cn1c(=O)c2c(nc(OCc3cccnc3)n2Cc2ccccc2)n(C)c1=O`, for which the max response is 14.9% (active). For `COc1cccc(C(=O)NNS(=O)(=O)c2ccc(F)cc2)c1`, the max response is 11.3%. With `COc1cc(C2C(C(=O)c3ccco3)=C(O)C(=O)N2c2cc(C)on2)ccc1OCc1ccccc1` (stereo not given), the max response was -4.25%.

As for `COc1ccccc1CCNC(=O)C1CCN(C(=O)/C=C/c2ccccc2)CC1`, the max response is 14.7% (active). For the compound `Fc1ccc(-c2ccc(CNCc3ccccn3)o2)cc1Cl`, the max response was 11.4%. The result for `Cc1cccc(NC(=O)c2cc(N3C(=O)CCC3=O)ccc2Cl)n1` reads -1.19%.

As for `CCOc1cccc(-c2nn3c(-c4ccccn4)nnc3s2)c1`, the max response was 22.6% (active). On to `Cc1ccoc1C(=O)Nc1cccc(Oc2ccccc2)c1`, for which the max response is 62.1% (active). For `O=C(Nc1ccnc(-c2ccncc2)n1)c1cccs1` the value was -2.6%; for `Cc1ccc(N=Cc2c(O)cc(C)oc2=O)c(C)c1`, -0.907%. Turning to `NC(=O)C1CCN(Cc2nc3c(Br)cc(Br)cc3c(=O)[nH]2)CC1`, the max response is 4.18%. The result for `CC(=O)c1c(C)[nH]c(C(=O)OCC(=O)Nc2sc3c(c2C#N)CCCC3)c1C` reads -1.13%; that for `CCOc1cccc(NC(=O)Cn2nc(-c3ccc4c(c3)OCCO4)ccc2=O)c1`, -1.26%; that for `CCCSc1nc2[nH]ncc2c(=O)[nH]1`, -7.37%. For `CCC(=O)Nc1cccc(NC(=O)CSc2nnnn2C2CCCC2)c1` the value was 3.23%; for `CCN1CCN(C(=O)c2ccccc2N(C)S(=O)(=O)c2ccc(C)cc2)CC1`, -3.44%.

Take `CCn1c(SCC(=O)Nc2ccc(Br)cc2)nc2sc3c(c2c1=O)CCN(C)C3`: the max response was 9.46%. Regarding `Cc1cc(C=O)c(C)n1-c1ccc(NC2CCCCC2)c([N+](=O)[O-])c1`, the max response is 6.55%. In the case of `COc1ccc(-c2c(NC(=O)c3ccco3)oc3ccc(Cl)cc3c2=O)cc1`, the max response was 1.49%. The result for `COc1ccccc1CC(=O)NCCc1c[nH]c2ccccc12` reads 5.67%; that for `CCOC(=O)c1nn(-c2cccc(C)c2)cc1C(=O)c1ccccc1`, 43.2% (active). Turning to `CC1(C)CC(N2CCN(C(c3ccccc3)c3ccccc3)CC2)=CC(=[N+]2CCCCC2)C1`, the max response is -1.68%. The result for `COc1ccc(S(=O)(=O)N2CCN(C(=O)NC3CCCCC3)CC2)cc1` reads 1.04%.
